Compounds with a hit are over-represented: about 7.4% of the library has one in this group of screens.
SMN2 splice up: qHTS Assay for Enhancers of SMN2 Splice Variant Expression. HEK293 SMN2-luciferase splicing reporter, luminescence, 30-36 h. Potency, µM (highest dose often 46.1 µM), for the others: top-dose activity change, positive = activation, actives largely listed as activators. 210,000 compounds, 2.8% hits. AID 1458, 2008; also: % of control where 0% means no effect; nearly all actives have a fitted effect of over 55% in size
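HEK293 cells carry an SMN2 […]–luciferase reporter in which exon 7 inclusion puts luciferase in frame. Cells were plated 10-12 h before compound addition, then incubated 30-36 h at 37C. ONE-Glo luminescence was read; sodium butyrate at 4.5 mM final served as control.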
Rab9 promoter act: qHTS Assay for Rab9 Promoter Activators | 320,000 compounds, 2.8% hits | Potency, µM (series often up to 9.22 µM), for inactives: at the top dose activation, negative = inhibition, most hits filed as activators | Huh7 Rab9 promoter-luciferase reporter, luminescence, 24 h; also: % of control where 0% means no effect; nearly all actives have a fitted effect of over 60% in size
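Cells were plated at 1500 per well in reduced-serum medium with 10% FBS and left 2 h. Compound in DMSO was then added for 24 h at 37 °C. Reporter signal was read by luminescence after 10 min with luciferase detection reagent.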
FLuc counter: qHTS profiling assay for firefly luciferase inhibitor/activator using purifed enzyme and Km concentrations of substrates (counterscreen for miR-21 project); purified FLuc, Km substrates, luminescence inhibition; Luciferin 4-monooxygenase (Photinus pyralis), P08659; 360,000 compounds, 6.9% hits; Potency, µM (highest dose often 57.5 µM), for inactives: at the top dose activity change, negative = inhibition, hits mostly inhibitors; AID 588342, 2011;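 also: plate controls were vehicle for no effect and reference inhibitor for full effect; nearly all actives have a fitted effect of over 55% in size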
Target sequence (P08659 whole entry, looked up): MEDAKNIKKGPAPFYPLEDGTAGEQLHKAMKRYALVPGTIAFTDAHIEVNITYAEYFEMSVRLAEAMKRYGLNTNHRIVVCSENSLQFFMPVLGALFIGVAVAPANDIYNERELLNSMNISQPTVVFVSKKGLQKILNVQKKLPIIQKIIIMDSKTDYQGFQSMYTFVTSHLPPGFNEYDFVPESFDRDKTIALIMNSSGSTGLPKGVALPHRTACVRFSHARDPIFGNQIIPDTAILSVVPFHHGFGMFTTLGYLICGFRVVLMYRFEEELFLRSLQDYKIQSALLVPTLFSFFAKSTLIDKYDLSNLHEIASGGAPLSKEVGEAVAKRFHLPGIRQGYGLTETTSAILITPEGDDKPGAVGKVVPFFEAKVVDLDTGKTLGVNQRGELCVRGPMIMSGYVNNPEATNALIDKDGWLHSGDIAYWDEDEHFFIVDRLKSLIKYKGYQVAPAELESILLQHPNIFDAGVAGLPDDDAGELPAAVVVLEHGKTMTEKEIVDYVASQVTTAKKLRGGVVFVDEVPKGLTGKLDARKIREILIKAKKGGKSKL
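Purified P. pyralis luciferase, 10 nM final, with Km-level 10 uM D-luciferin and 10 uM ATP in 50 mM Tris acetate pH 7.5, 10 mM Mg acetate, 0.01% Tween-20, 0.05% BSA; 6-point qHTS titration about 60 µM downward; luminescence read.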
NPC1 prom act: qHTS Assay for NPC1 Promoter Activators. Huh7 NPC1 promoter luciferase reporter, 24 h. Potency, µM (doses to about 9.22 µM), inactives show top-dose activation, hits mostly activators. 320,000 compounds, 2.4% hits. AID 485313, 2010; also: % of control where 0% means no effect; nearly all actives have a fitted effect of over 60% in size
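Luciferase expression driven by the NPC1 promoter was measured in stably transfected Huh7 cells after a 24 h compound incubation, using a luciferase reagent and a luminescence read.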
p53 reactivation: qHTS assay for re-activators of p53 using a Luc reporter; Potency, µM (top dose mostly 92.2 µM), for the others: top-dose activity change, positive = activation, actives largely listed as activators; H1299 p53-A138V BP100-luciferase reporter, luminescence, 24 h; 320,000 compounds, 0.063% hits; AID 504706, 2011; also: % of control where 0% means no effect; nearly all actives have a fitted effect of over 45% in size
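H1299 (p53-null), stable ts p53-A138V + BP100-Luc; 1000 cells/well, Opti-MEM/10% FBS; cpd 4 pt, 1:5; 24 h, 37 deg C, 5% CO2; detection reagent 10 min RT; luminescence.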
ELG1 genotox: qHTS screen for small molecules that induce genotoxicity in human embryonic kidney (HEK293T) cells expressing luciferase-tagged ELG1 | HEK293T ELG1-luciferase reporter, luminescence, 16 h | 330,000 compounds, 1.3% hits | AID 504466, 2011 | Potency, µM (top dose mostly 46 µM), inactives show top-dose activity change, positive = activation, most hits filed as activators; also: % of control where 0% means no effect; nearly all actives have a fitted effect of over 60% in size
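Genotoxic stress is detected as increased luminescence from luciferase-tagged ELG1 in HEK293T cells, measured with ONE-Glo after a 16 hr treatment at 37 °C.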
* hit, by the source's call; [ ] = another dose, or the depositor's remark. Calls follow the shape of the dose curve; as a rule, active = well fitted curve in the direction sought with a large enough effect; inconclusive = small, poorly fitted or top-dose-only effect, or another doubt; inactive = no such curve, though single readings can be large; an effect the other way counts as inactive or inconclusive. Potency is read from the fitted curve at half-maximal effect.

`COC(=O)[C@@]12CCCCN1[C@H](c1ccc(-c3ccc(F)cc3)cc1)[C@@H]1C(=O)N(C)C(=O)[C@@H]12` gave Rab9 promoter act 1.6%, FLuc counter 2.4%, NPC1 prom act -5.7%, p53 reactivation -8.3% and ELG1 genotox -3.6%.
Screening Cc1cccc(-n2ncc3c(NC(C)C)ncnc32)c1 returned SMN2 splice up 3.55µM*, Rab9 promoter act 0.891µM*, FLuc counter 2.39µM*, NPC1 prom act 3.16µM*, p53 reactivation 14.7% and ELG1 genotox 2.59µM*.
COc1cccc(C(=O)N=c2sc3cc(S(C)(=O)=O)ccc3n2C)c1 was read as SMN2 splice up 7.1%, Rab9 promoter act 3.55µM*, FLuc counter -14.2%, NPC1 prom act inconclusive, p53 reactivation 6.1% and ELG1 genotox inconclusive.
CC12CCC(C(=O)Nc3nc4ccccc4s3)(OC1=O)C2(C)C (stereo not given) was read as SMN2 splice up inconclusive, Rab9 promoter act inconclusive, FLuc counter 16.9µM*, NPC1 prom act inconclusive, p53 reactivation 7.1% and ELG1 genotox inconclusive.
COc1ccc(NC(=O)C2=C(C)Nc3nc(SCc4ccccc4)nn3C2c2cc(OC)ccc2OC)cc1 (stereo not given) was read as FLuc counter -0.1%.
For CC(c1ccco1)N(C(=O)COc1ccc(Cl)cc1)c1ccccn1 (stereo not given) the results were SMN2 splice up inconclusive, Rab9 promoter act 24.3%, FLuc counter 21.3µM*, NPC1 prom act 11.6%, p53 reactivation inconclusive and ELG1 genotox 8.91µM*.
Screening COc1cc(Cl)c(NC(=O)CN(C)S(=O)(=O)c2ccc3[nH]c4c(c3c2)CCCC4)c(OC)c1 returned FLuc counter -5.1%.
Screening Cc1ccccc1NC(=O)c1c(C)oc2ccc(O)c(CN3CCCCCC3)c12 returned SMN2 splice up -12.6% and FLuc counter -4.4%.
O=C(c1ccc(F)cc1)n1nc(-c2ccccc2)nc1NCc1ccco1 was read as SMN2 splice up 16.8% and FLuc counter 0.0%.
For COc1cc(/C=C2/C(=N)N3C(=NC2=O)SN=C3S(C)(=O)=O)ccc1OS(=O)(=O)c1ccc(C)cc1 the results were Rab9 promoter act 0.2%, FLuc counter -18.6%, NPC1 prom act 0.1%, p53 reactivation 15.0% and ELG1 genotox -1.2%[9.26 µM].
`Cc1ccc(C(=O)NCC(=O)N(C)CC(=O)Nc2ccccc2Br)s1` gave Rab9 promoter act 0.5%, FLuc counter -3.2%, NPC1 prom act -3.2%, p53 reactivation 11.9% and ELG1 genotox 1.4%.
For O=c1cc(NS(=O)(=O)c2ccccc2)nc(SCc2ccc(Cl)cc2)[nH]1 the results were SMN2 splice up -1.4%, Rab9 promoter act -8.1%, FLuc counter -0.8%, NPC1 prom act -1.1%, p53 reactivation -4.8% and ELG1 genotox 23.1µM*.
Screening c1cn2cc(-c3ccc4c(c3)OCO4)nc2s1 returned SMN2 splice up 12.6µM*, Rab9 promoter act 0.631µM*, FLuc counter 1.9µM*, NPC1 prom act 0.447µM*, p53 reactivation inconclusive and ELG1 genotox inconclusive.
Screening Cc1ccc(CN2CCSc3ccc(C(=O)Nc4ccc(C)cc4)cc32)cc1 returned SMN2 splice up inconclusive and FLuc counter 21.3µM*.
NNC(=O)c1cc2cc3ccccc3nc2s1 was read as SMN2 splice up 1.3%, Rab9 promoter act 26.3%, FLuc counter 21.3µM*, NPC1 prom act 8.0%, p53 reactivation 0.9% and ELG1 genotox -0.8%.
O=C(Cn1c(=O)oc2cc(S(=O)(=O)N3CCCC3)ccc21)Nc1ccc(F)cc1F was read as SMN2 splice up 11.5% and FLuc counter 1.5%.
